Experimental data reported in PubChem BioAssay (NCATS).
Inconclusive results are not listed. Activity calls are given as the source filed them. Calls come from the whole dose curve; as a rule, active = well fitted inhibition curve with a large enough effect; inconclusive = small, poorly fitted or top-dose-only effect; inactive = flat fitted curve, though single readings scatter.

Test system: GB4
Experiment: qHTS profiling for inhibitors of Plasmodium falciparum proliferation (AID 504749); note: nearly all actives have a fitted effect of over 60% in size;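 for activity, negative = inhibition: 0% = DMSO vehicle and full inhibition = artemisinin control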
Details: P. falciparum in erythrocytes, SYBR Green DNA, 72 h; series mostly up to 28.7 µM; activity, negative = inhibition: at the top concentration
Summary of the method: (§1)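 P. falciparum-infected erythrocytes (0.3% parasitemia, 2.5% hematocrit final) were exposed to compounds for 72 h at 37 C in 5% CO2, then lysed with SYBR Green buffer overnight at room temperature; parasite DNA fluorescence was normalized to artemisinin and DMSO controls.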
Potency is the fitted concentration of half-maximal effect.

| Structure (SMILES) | activity, negative = inhibition | Potency |
| --- | --- | --- |
| CCCC(=O)Nc1ncnc2c1ncn2C1OC2COP(=O)(O)OC2C1OC(=O)CCC (stereo not given) | -9.57% (inactive) | – |
| CCCCCCCCCCCCCC[n+]1ccc(C)cc1 | – | 1.2 µM (active) |
| C[C@]12CCC(=O)C=C1CC[C@@H]1[C@@H]2[C@@H](O)C[C@@]2(C)[C@H]1CC[C@]2(O)C(=O)COP(=O)(O)O | 0.0492% (inactive) | – |
| CC(NNC(=O)c1ccccc1)c1ccccc1 (stereo not given) | -1.32% (inactive) | – |
| COC(C(=O)C(O)C(C)O)C1Cc2cc3cc(OC4CC(OC5CC(O)C(O)C(C)O5)C(O)C(C)O4)c(C)c(O)c3c(O)c2C(=O)C1OC1CC(OC2CC(OC3CC(C)(O)C(O)C(C)O3)C(O)C(C)O2)C(O)C(C)O1 (stereo not given) | – | 1.35 µM (active) |
| Nc1c(N=Nc2ccc(-c3ccc(N=Nc4cc(S(=O)(=O)O)c5ccccc5c4N)cc3)cc2)cc(S(=O)(=O)O)c2ccccc12 | -12.3% (inactive) | – |
| Cc1c(C)c2c(c(C)c1O)CC[C@@](C)(CCC[C@H](C)CCC[C@H](C)CCCC(C)C)O2 | -1.42% (inactive) | – |
| CCN(CC)CCOc1ccc(-c2nc3cc(Cl)ccc3s2)cc1 | – | 16.9 µM (active) |
| CCOC(=O)C1=C(C)NC(C)=C(C(=O)OCC)C1c1ccccc1C=CC(=O)OC(C)(C)C | – | 10.7 µM (active) |
| CC(C)N=c1cc2n(-c3ccc(Cl)cc3)c3ccccc3nc-2cc1Nc1ccc(Cl)cc1 | -8.34% [at 12.8 µM] (inactive) | – |
| COC(=O)[C@H]1[C@H]2C[C@@H]3c4[nH]c5ccccc5c4CCN3C[C@H]2C[C@@H](OC(=O)c2cc(OC)c(OC)c(OC)c2)[C@@H]1OC | – | 0.135 µM (active) |
| CC1=C(/C=C/C(C)=C/C=C/C(C)=C/C=C/C=C(C)/C=C/C=C(C)/C=C/C2=C(C)CCCC2(C)C)C(C)(C)CCC1 | -7.11% (inactive) | – |
| Cc1cn([C@H]2C[C@H](O)[C@@H](CO)O2)c(=O)[nH]c1=O | -0.954% (inactive) | – |
| C#C[C@]1(O)CC[C@H]2[C@@H]3CCC4=CCCC[C@@H]4[C@H]3C(=C)C[C@@]21CC | -7.52% (inactive) | – |
| CCCCCCCCCCCCCCCC(=O)OCC(COC(=O)CCCCCCCCCCCCCCC)OC(=O)CCCCCCCCCCCCCCC | -1.24% (inactive) | – |
| CC(C(=O)O)c1ccc(N2Cc3ccccc3C2=O)cc1 (stereo not given) | -10.1% (inactive) | – |
| CC(C)=O | -5.99% (inactive) | – |
| Cc1c(C)c2c(c(C)c1O)CC[C@@](C)(CCC[C@@H](C)CCC[C@@H](C)CCCC(C)C)O2 | -7.32% (inactive) | – |
| CO[C@H](C(=O)[C@@H](O)[C@@H](C)O)C1Cc2cc3cc(O[C@H]4C[C@@H](O[C@H]5C[C@@H](O)[C@H](O)[C@@H](C)O5)[C@@H](O)[C@@H](C)O4)c(C)c(O)c3c(O)c2C(=O)[C@H]1O[C@H]1C[C@@H](O[C@H]2C[C@@H](O[C@H]3C[C@](C)(O)[C@H](O)[C@@H](C)O3)[C@H](O)[C@@H](C)O2)[C@H](O)[C@@H](C)O1 (stereo not given in full) | – | 0.675 µM (active) |
| O=C(O)CN(CCN(CC(=O)O)CC(=O)O)CC(=O)O | -13.9% (inactive) | – |
| CCC(=O)NCCC1CCc2ccc3c(c21)CCO3 (stereo not given) | 1.05% (inactive) | – |
| CCOc1ccc2c(c1)C(C)=CC(C)(C)N2 | -0.504% (inactive) | – |
| COCC(=O)Nc1cc(Sc2ccccc2)ccc1N=C(NC(=O)OC)NC(=O)OC | -17.2% (inactive) | – |
| Cc1cc(C(=O)NNCc2ccccc2)no1 | -6.18% [at 12.8 µM] (inactive) | – |
| IC(I)I | -4.64% (inactive) | – |
| C=CCSSSCC=C | -3.7% (inactive) | – |
| O=C(O)c1cc(=O)c2c3nc4ccccc4oc-3cc(=O)c2[nH]1 | – | 16.9 µM (active) |
| CCCCCCC(O)C/C=C/CCCCCCCC(=O)O (stereo not given) | -3.83% (inactive) | – |
| C[C@]12O[C@H](C[C@]1(O)CO)n1c3ccccc3c3c4c(c5c6ccccc6n2c5c31)CNC4=O | – | 0.269 µM (active) |
| CC1=CCC(C(C)(C)O)CC1 (stereo not given) | -7.23% (inactive) | – |

Test system: HB3
Experiment: as above
Details: P. falciparum in erythrocytes, SYBR Green DNA, 72 h; series mostly up to 28.7 µM; activity, negative = inhibition: at the top concentration
Summary of the method: as §1

| Structure (SMILES) | activity, negative = inhibition | Potency |
| --- | --- | --- |
| CCCC(=O)Nc1ncnc2c1ncn2C1OC2COP(=O)(O)OC2C1OC(=O)CCC (stereo not given) | 0.501% (inactive) | – |
| CCCCCCCCCCCCCC[n+]1ccc(C)cc1 | – | 3.55 µM (active) |
| C[C@]12CCC(=O)C=C1CC[C@@H]1[C@@H]2[C@@H](O)C[C@@]2(C)[C@H]1CC[C@]2(O)C(=O)COP(=O)(O)O | -3.81% (inactive) | – |
| CC(NNC(=O)c1ccccc1)c1ccccc1 (stereo not given) | -2.94% (inactive) | – |
| COC(C(=O)C(O)C(C)O)C1Cc2cc3cc(OC4CC(OC5CC(O)C(O)C(C)O5)C(O)C(C)O4)c(C)c(O)c3c(O)c2C(=O)C1OC1CC(OC2CC(OC3CC(C)(O)C(O)C(C)O3)C(O)C(C)O2)C(O)C(C)O1 (stereo not given) | – | 0.1 µM (active) |
| Nc1c(N=Nc2ccc(-c3ccc(N=Nc4cc(S(=O)(=O)O)c5ccccc5c4N)cc3)cc2)cc(S(=O)(=O)O)c2ccccc12 | -7.01% (inactive) | – |
| Cc1c(C)c2c(c(C)c1O)CC[C@@](C)(CCC[C@H](C)CCC[C@H](C)CCCC(C)C)O2 | -0.507% (inactive) | – |
| CCN(CC)CCOc1ccc(-c2nc3cc(Cl)ccc3s2)cc1 | -22% (inactive) | – |
| CCOC(=O)C1=C(C)NC(C)=C(C(=O)OCC)C1c1ccccc1C=CC(=O)OC(C)(C)C | – | 12.6 µM (active) |
| CC(C)N=c1cc2n(-c3ccc(Cl)cc3)c3ccccc3nc-2cc1Nc1ccc(Cl)cc1 | -3.11% [at 12.8 µM] (inactive) | – |
| COC(=O)[C@H]1[C@H]2C[C@@H]3c4[nH]c5ccccc5c4CCN3C[C@H]2C[C@@H](OC(=O)c2cc(OC)c(OC)c(OC)c2)[C@@H]1OC | – | 0.794 µM (active) |
| CC1=C(/C=C/C(C)=C/C=C/C(C)=C/C=C/C=C(C)/C=C/C=C(C)/C=C/C2=C(C)CCCC2(C)C)C(C)(C)CCC1 | 4.48% (inactive) | – |
| Cc1cn([C@H]2C[C@H](O)[C@@H](CO)O2)c(=O)[nH]c1=O | 0.445% (inactive) | – |
| C#C[C@]1(O)CC[C@H]2[C@@H]3CCC4=CCCC[C@@H]4[C@H]3C(=C)C[C@@]21CC | 13% (inactive) | – |
| CCCCCCCCCCCCCCCC(=O)OCC(COC(=O)CCCCCCCCCCCCCCC)OC(=O)CCCCCCCCCCCCCCC | 0.268% (inactive) | – |
| CC(C(=O)O)c1ccc(N2Cc3ccccc3C2=O)cc1 (stereo not given) | 5.96% (inactive) | – |
| CC(C)=O | 15.9% (inactive) | – |
| Cc1c(C)c2c(c(C)c1O)CC[C@@](C)(CCC[C@@H](C)CCC[C@@H](C)CCCC(C)C)O2 | -4.93% (inactive) | – |
| CO[C@H](C(=O)[C@@H](O)[C@@H](C)O)C1Cc2cc3cc(O[C@H]4C[C@@H](O[C@H]5C[C@@H](O)[C@H](O)[C@@H](C)O5)[C@@H](O)[C@@H](C)O4)c(C)c(O)c3c(O)c2C(=O)[C@H]1O[C@H]1C[C@@H](O[C@H]2C[C@@H](O[C@H]3C[C@](C)(O)[C@H](O)[C@@H](C)O3)[C@H](O)[C@@H](C)O2)[C@H](O)[C@@H](C)O1 (stereo not given in full) | – | 0.1 µM (active) |
| O=C(O)CN(CCN(CC(=O)O)CC(=O)O)CC(=O)O | 1.62% (inactive) | – |
| CCC(=O)NCCC1CCc2ccc3c(c21)CCO3 (stereo not given) | 8.38% (inactive) | – |
| CCOc1ccc2c(c1)C(C)=CC(C)(C)N2 | 4.52% (inactive) | – |
| COCC(=O)Nc1cc(Sc2ccccc2)ccc1N=C(NC(=O)OC)NC(=O)OC | -23.5% (inactive) | – |
| Cc1cc(C(=O)NNCc2ccccc2)no1 | 8.56% [at 12.8 µM] (inactive) | – |
| IC(I)I | -3.95% (inactive) | – |
| C=CCSSSCC=C | -1.63% (inactive) | – |
| O=C(O)c1cc(=O)c2c3nc4ccccc4oc-3cc(=O)c2[nH]1 | – | 12.6 µM (active) |
| CCCCCCC(O)C/C=C/CCCCCCCC(=O)O (stereo not given) | -15.5% (inactive) | – |
| C[C@]12O[C@H](C[C@]1(O)CO)n1c3ccccc3c3c4c(c5c6ccccc6n2c5c31)CNC4=O | – | 0.447 µM (active) |
| CC1=CCC(C(C)(C)O)CC1 (stereo not given) | 8.95% (inactive) | – |
